Results on 40 compounds are retold here after PubChem BioAssay (Tox21).

Molecules are shown by their SMILES. Inconclusive results are not listed. Entries that show only a call come without a potency. Unmarked numbers belong to inactive results. Active and inactive are the calls of the source. Calls come from the whole dose curve; as a rule, active = well fitted cell-killing curve with a large enough effect in the repeat runs; inconclusive = weak or mixed curves, or effect the other way; inactive = flat fitted curve, though single readings scatter.

A short description of the assay: qHTS assay to identify small molecule antagonists of the constitutive androstane receptor (CAR) signaling pathway - cell viability counter screen (AID 1224837). Note: nearly all actives have a fitted effect of over 45% in size. The following applies: HepG2-CYP2B6-hCAR viability, CellTiter-Fluor, 23 h, co-treated with 50 nM CITCO; series mostly up to 92.4 µM. The source says:
National Center for Advancing Translational Sciences [NCATS]
NIH Chemical Genomics Center [NCGC]
U.S. Environmental Protection Agency [EPA]
National Institutes of Environmental Health Sciences [NIEHS]
National Toxicology Program [NTP]
U.S. Food and Drug Administration [FDA]
The constitutive androstane receptor (CAR) is a nuclear receptor which regulates multiple drug metabolizing enzymes (DMEs) and transporters. Activating CAR will generally increase the transcription and subsequent translation of CYP2B6 and CYP3A4. These two DMEs represent about 50% of the drug metabolizing potential in the body. When CAR is deactivated, the metabolizing potential in the body will decrease, subsequently increasing the toxicity in the body or lowering the therapeutic potential of a pro-drug. Recently, there have also been studies performed indicating CARs role in energy metabolism and cancer therapy. Therefore, inhibiting CARs activity could have a potential effect on diabetes and cancer. Identifying environmental toxins and compounds which modulate CAR, through the use of the Tox21 10K compound collection, will be an important step in determining the toxicity and potential therapeutic effects these factors will have on the human body. To differentiate true CAR antagonists from cytotoxic substances, the assay is multiplexed with a cell viability assay.
Tox21 Assay Protocol Summary:
A double-stable (hCAR and CYP2B6-2.2kb) transfected cell line, derived from human hepatoma (HepG2) cells, was utilized for the duration of the quantitative high-throughput screens. The HepG2-CYP2B6-hCAR cells were dispensed at 2500 cells/4 uL/well in 1536-well white solid bottom plates using a Multidrop Combi. After the assay plates were incubated at 37 C/5% CO2 for 4 hrs, 23 nL of compounds at 15 concentrations (from 5-48 columns) or positive control (from 1 to 4 columns) were transferred to the assay plates using a Pintool station. One uL of CITCO (final concentration = 50 nM) was added, using a Flying Reagent Dispenser, inside each well. After a 23 hr incubation period at 37 C/5% CO2, 1 uL of CellTiter-Fluor reagent was added into each well of the assay plates using a Flying Reagent Dispenser. The fluorescence intensity in the plates was then measured using a ViewLux plate reader.
Consider `C[C@@H](N)[C@@H](O)c1ccccc1`, for which the Potency entry was “inactive”.
Take `C[C@H](N)C(=O)c1ccccc1`: the Potency entry is “inactive”.
For `CCCCS(=O)(=O)Cl`, the Potency entry was “inactive”.
As to `Clc1ccc(C(Cl)(Cl)Cl)cn1`, the Potency result was “inactive”.
Turning to `CCNP(=S)(OC)O/C(C)=C/C(=O)OC(C)C` (stereo not given), the Potency entry is “inactive”.
For `CCOP(=S)(OCC)Oc1ccc(Cl)cc1Cl`, the Potency result is “inactive”.
The same measure, in the same setting: the entry for `O=C(Cl)C(Cl)(Cl)Cl` is “inactive”.
Take `C=CCc1cc(OC)c2c(c1)OCO2`: the Potency entry is “inactive”.
The same measure, in the same setting: the entry for `BrCCc1ccccc1` is “inactive”; for `CC(C)C(C)(N)C#N` (stereo not given) it is “inactive”.
As to `O=P(O)(O)CN(CP(=O)(O)O)CP(=O)(O)O`, the Potency entry was “inactive”.
Take `CNC(=O)O/N=C(/CSC)C(C)(C)C`: the Potency result is “inactive”.
On the same count and under the same terms, the entry for `O=P(O)(O)c1ccccc1` is “inactive”; for `[P]#[In]` it is “inactive”; for `CCCC(C)C1(CC)C(=O)N=C(S)NC1=O` (stereo not given) it is “inactive”.
Regarding `CCOC1Oc2ccc(OS(C)(=O)=O)cc2C1(C)C` (stereo not given), the Potency entry was “inactive”.
Regarding `CN(C)CCN(C)C`, the Potency entry was “inactive”.
Consider `ClCCCCl`, for which the Potency result is “inactive”.
On to `C#CCOC(=O)/C=C(C)/C=C/CC(C)CCCC(C)C` (stereo not given), for which the Potency result is “inactive”.
Regarding `CNC(=O)Oc1ccccc1C(C)C`, the Potency entry is “inactive”.
For `CCNc1nc(Cl)nc(NC(C)(C)C)n1`, the Potency entry was “inactive”.
For the compound `CCOC(=O)CCl`, the Potency result was “inactive”.
`CCOC(=O)COc1ccc(Cl)cc1Cl`: the Potency result was “inactive”.
As to `C=CC(=O)OCCN(C)C`, the Potency result is “inactive”.
In the case of `BrCC1CO1` (stereo not given), the Potency result is “inactive”.
Consider `CCC(CC)(CNC(=O)CCCO)c1cccc(OC)c1`, for which the Potency result is “inactive”.
In the case of `CC(=O)OCC1=C(C(=O)O)N2C(=O)[C@@H](N)[C@H]2SC1`, the activity change, negative = cytotoxicity was 5.22% [at 19 µM].
As for `C=C(C)[C@H]1CN[C@H](C(=O)O)[C@H]1CC(=O)O`, the Potency entry was “inactive”.
For the compound `O=C(Cl)OCc1ccccc1`, the Potency result is “inactive”.
On to `CCOC(=O)NC(C)(C)Cc1ccc(Cl)cc1`, for which the Potency entry was “inactive”.
The same measure, in the same setting: the entry for `ClCC1CO1` (stereo not given) is “inactive”; for `ClCOCCl` it is “inactive”.
As for `CC(C)N(Cc1ccccc1)C(=O)C(C)(C)C`, the Potency result was “inactive”.
For `CC(C)(C)NC[C@H](O)c1ccc(O)cc1Cl`, the Potency entry is “inactive”.
As to `COC(=O)c1ccccc1CS(=O)(=O)NC(=O)Nc1nc(OC)cc(OC)n1`, the Potency entry is “inactive”.
`COc1cccc([C@@]2(O)CCCC[C@@H]2CN(C)C)c1`: the Potency entry was “inactive”.
Consider `C=CCN1CC[C@]23CCCC[C@H]2[C@H]1Cc1ccc(O)cc13`, for which the Potency entry is “inactive”.
`CC(C)[N+](C)(CCC(C(N)=O)(c1ccccc1)c1ccccc1)C(C)C`: the Potency entry was “inactive”.
Still for that read-out and setting: the entry for `COc1ccccc1OC` is “inactive”; for `CCN1CCCC1CNC(=O)C(O)(c1ccccc1)c1ccccc1` (stereo not given) it is “inactive”.
